Counter-ions that a name gives are not always drawn.
What follows are compounds tested on Saccharomyces cerevisiae BY4741 SeMeCo community (assay: z-score of subpopulation abundance vs DMSO median, subpopulation auxotrophic for HLU; higher = larger share of this subpopulation than in DMSO controls). Conditions: 10 µM; 24 h; SM minimal medium; subpopulation (auxotrophy): HLU.
Procedure: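 Fluorescent four-plasmid SeMeCo (self-establishing metabolically cooperating S. cerevisiae BY4741 community; plasmids pH-mRuby2, pL-mWasabi, pU-eCFP, pM-TagRFP657) was grown 24 h in minimal SM medium with each Selleck FDA-approved drug at 10 µM in 384-well plates. Cells were fixed and imaged by high-content confocal microscopy. For each auxotrophic subpopulation (and the prototroph), a z-score gives the deviation from the DMSO vehicle-control population median.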

SMILES | z-score of subpopulation abundance
COc1cc(C(C)=O)ccc1OCCCN1CCC(c2noc3cc(F)ccc23)CC1 [Iloperidone] | -1.31
O=C1OCCN1/N=C/c1ccc([N+](=O)[O-])o1 [Furazolidone] | -2.4
C=CCc1ccc(O)c(-c2ccc(O)c(CC=C)c2)c1 [Honokiol] | -1.04
CCCCCOc1ccccc1/C(=C\SC)n1ccnc1 [Neticonazole Hydrochloride] | 2.52
O=C1Cc2cc(CCN3CCN(c4nsc5ccccc45)CC3)c(Cl)cc2N1 [Ziprasidone HCl] | 0.15
CN[C@H](CC(C)C)C(=O)N[C@H]1C(=O)N[C@@H](CC(N)=O)C(=O)N[C@H]2C(=O)N[C@H]3C(=O)N[C@H](C(=O)N[C@H](C(=O)O)c4cc(O)cc(O)c4-c4cc3ccc4O)[C@H](O)c3ccc(c(Cl)c3)Oc3cc2cc(c3O[C@@H]2O[C@H](CO)[C@@H](O)[C@H](O)[C@H]2O[C@H]2C[C@](C)(N)[C@H](O)[C@H](C)O2)Oc2ccc(cc2Cl)[C@H]1O [Vancomycin] | -0.21
O=C(O)c1cn(C2CC2)c2cc(N3CCNCC3)c(F)cc2c1=O [Ciprofloxacin hydrochloride hydrate] | 0.36
COc1ccc2cc3[n+](cc2c1OC)CCc1cc2c(cc1-3)OCO2 [Berberine Sulfate] | 0.06
OC(c1cc(C(F)(F)F)nc2c(C(F)(F)F)cccc12)C1CCCCN1 (stereo not given) [Mefloquine HCl] | 0.29
O=[N+]([O-])c1ccc(O)c2ncccc12 [Nitroxoline] | 24.8
Nc1nc2c(ncn2COC(CO)CO)c(=O)[nH]1 [Ganciclovir] | 0.54
CO[C@H]1C[C@@H]2CC[C@@H](C)[C@@](O)(O2)C(=O)C(=O)N2CCCC[C@H]2C(=O)O[C@H]([C@H](C)C[C@@H]2CC[C@@H](O)[C@H](OC)C2)CC(=O)[C@H](C)/C=C(\C)[C@@H](O)[C@@H](OC)C(=O)[C@H](C)C[C@H](C)/C=C/C=C/C=C/1C [Rapamycin (Sirolimus)] | 21
O=C(Cn1ccnc1[N+](=O)[O-])NCc1ccccc1 [Benznidazole] | -0.74
N[C@H]1CONC1=O [L-Cycloserine] | 4.59
COc1nc2ccc(Br)cc2cc1[C@@H](c1ccccc1)[C@@](O)(CCN(C)C)c1cccc2ccccc12 [Bedaquiline fumarate] | 0.68
CCOC(=O)c1c(CSc2ccccc2)n(C)c2cc(Br)c(O)c(CN(C)C)c12 [Arbidol HCl] | 0.12
CCOC(=O)C1=C[C@@H](OC(CC)CC)[C@H](NC(C)=O)[C@@H](N)C1 [Oseltamivir Phosphate] | -0.07
CC[C@H]1OC(=O)[C@H](C)[C@@H](O[C@H]2C[C@@](C)(OC)[C@@H](O)[C@H](C)O2)[C@H](C)[C@@H](O[C@@H]2O[C@H](C)C[C@H](N(C)C)[C@H]2O)[C@](C)(O)C[C@@H](C)CN[C@H](C)[C@@H](O)[C@]1(C)O [Azathramycin] | -1.12
CN(C)CCc1c[nH]c2ccc(CS(=O)(=O)N3CCCC3)cc12 [Almotriptan Malate] | -0.86
Fc1ccc([C@@H]2CCNC[C@H]2COc2ccc3c(c2)OCO3)cc1 [Paroxetine HCl] | -0.09

SMILES | z-score of subpopulation abundance
Cc1c(Nc2ncccc2C(=O)O)cccc1C(F)(F)F [Flunixin Meglumin] | -1
NC(=O)N1c2ccccc2C=Cc2ccccc21 [Carbamazepine] | 0.32
CN1C2CCCC1CC(NC(=O)c1nn(C)c3ccccc13)C2 (stereo not given) [Granisetron HCl] | 0.66
Cc1ccc(O)c([C@H](CCN(C(C)C)C(C)C)c2ccccc2)c1 [Tolterodine tartrate] | 0.29
Cc1ncc([N+](=O)[O-])n1CC(O)CCl (stereo not given) [Ornidazole] | -0.38
CCN(CC)C(=O)N1CCN(C)CC1 [Diethylcarbamazine citrate] | -0.06
CC1(C)S[C@@H]2[C@H](NC(=O)[C@H](NC(=O)N3CCNC3=O)c3ccccc3)C(=O)N2[C@H]1C(=O)O [Azlocillin sodium salt] | -0.4
CCC(C)C1OC2(CCC1C)CC1CC(CC=C(C)C(OC3CC(OC)C(OC4CC(OC)C(O)C(C)O4)C(C)O3)C(C)C=CC=C3COC4C(O)C(C)=CC(C(=O)O1)C34O)O2 (stereo not given) [Ivermectin] | 2.13
CSCC1CN(/N=C/c2ccc([N+](=O)[O-])o2)C(=O)O1 (stereo not given) [Nifuratel] | -1.21
Cc1cc(-c2ccc(/N=N/c3ccc4c(S(=O)(=O)O)cc(S(=O)(=O)O)c(N)c4c3O)c(C)c2)ccc1/N=N/c1ccc2c(S(=O)(=O)O)cc(S(=O)(=O)O)c(N)c2c1O [Evans Blue] | 429
NC(=O)N/N=C/c1ccc([N+](=O)[O-])o1 [Nitrofural] | -1.14
O=C(O)c1ccccc1C(=O)Nc1ccc(S(=O)(=O)Nc2nccs2)cc1 [Phthalylsulfathiazole] | 0.04
CC1(C)S[C@@H]2[C@H](NC(=O)Cc3ccccc3)C(=O)N2[C@H]1C(=O)O [Benzathine penicilline] | -0.11
CCn1cc(C(=O)O)c(=O)c2cc(F)c(N3CCNCC3)nc21 [Enoxacin Sesquihydrate] | -0.17
O=C(Cn1cnnn1)N[C@@H]1C(=O)N2C(C(=O)O)=C(CSc3nncs3)CS[C@H]12 [Ceftezole sodium] | 0.11
C[C@@H](c1nc(-c2ccc(C#N)cc2)cs1)[C@](O)(Cn1cncn1)c1cc(F)ccc1F [Isavuconazole] | 6.83
N=C(N)NC(=N)N1CCOCC1 [Moroxydine HCl] | 0.08
Clc1ccc(COC(Cn2ccnc2)c2ccc(Cl)cc2Cl)cc1 (stereo not given) [Econazole] | 4.6
CCc1c2c(nc3ccc(OC(=O)N4CCC(N5CCCCC5)CC4)cc13)-c1cc3c(c(=O)n1C2)COC(=O)[C@]3(O)CC [Irinotecan HCl Trihydrate] | -0.35
OCCOCCN1CCN(C2=Nc3ccccc3Sc3ccccc32)CC1 [Quetiapine Fumarate] | 0.76

— the supplement of paper PMC8975748
